# Hits are enriched below; roughly 10% of the tested compounds scored in any of these assays.
# PLK1 PBD inh = qHTS for Inhibitors of PLK1-PDB (polo-like kinase 1 - polo-box domain): Primary Screen | Serine/threonine-protein kinase PLK1 (Homo sapiens), P53350 | 2.8% of 360,000 active | Plk1 PBD binding of FITC phosphopeptide, fluorescence polarization | Potency, µM, for the others: max response, negative = inhibition, usual class: inhibitors; note: potency is the fitted concentration of half-maximal effect; series mostly up to about 57 µM; nearly all actives have a fitted effect of over 65% in size
# Sfp PPTase inh = qHTS Assay for Inhibitors of Bacillus subtilis Sfp phosphopantetheinyl transferase (PPTase). AID 1490, 2009. Biochemical Sfp PPTase activity, qHTS. 3.5% of 310,000 active. Potency, µM, for the others: largest response in the series, negative = inhibition, usual class: inhibitors;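 note: the enzyme is Sfp with the accession as filed and its product quenches rhodamine fluorescence; potency is the fitted concentration of half-maximal effect; 0% = enzyme reaction without inhibitor and -100% = no enzyme wells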
#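 Fluorescence-quenching assay: 15 nM Sfp-PPTase preincubated 15 min at room temperature with compound, then 5 uM rhodamine-CoA and 12.5 uM BHQ-2-labelled YbbR peptide added. Fluorescence (ex 525/em 598 nm) read at start and after 30 min; difference gives rate.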
# Mm-Cpn inhibitor = Inhibitors of TCP-1 ring complex (TRiC) of Methanococcus maripaludis (MmCpn): qHTS; Chaperonin Mm-Cpn (Methanococcus maripaludis); purified Mm-Cpn ATPase, ADP Transcreener TR-FRET; Potency, µM (highest dose often 76.9 µM), without a hit: at the top dose activity, negative = inhibition, usual class: inhibitors; 0.031% of 330,000 active; note: potency is the fitted concentration of half-maximal effect; nearly all actives have a fitted effect of over 80% in size
#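 TR-FRET (320 nm excitation; 590 and 665 nm emission) reports ADP made from 10 uM ATP by 25 nM enzyme; compounds were preincubated 10 min, reaction run 30 min, both at 37°C.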
# VDR inh = Inhibitors of the vitamin D receptor (VDR): qHTS; VDR-SRC2-3 peptide fluorescence polarization, 2 h; Potency, µM, for inactives: max response, negative = inhibition, actives largely listed as inhibitors; Vitamin D3 receptor (Homo sapiens), P11473; AID 504847, 2011; 0.93% of 400,000 active; note: potency is the fitted concentration of half-maximal effect
# Target sequence (P11473 whole entry, looked up): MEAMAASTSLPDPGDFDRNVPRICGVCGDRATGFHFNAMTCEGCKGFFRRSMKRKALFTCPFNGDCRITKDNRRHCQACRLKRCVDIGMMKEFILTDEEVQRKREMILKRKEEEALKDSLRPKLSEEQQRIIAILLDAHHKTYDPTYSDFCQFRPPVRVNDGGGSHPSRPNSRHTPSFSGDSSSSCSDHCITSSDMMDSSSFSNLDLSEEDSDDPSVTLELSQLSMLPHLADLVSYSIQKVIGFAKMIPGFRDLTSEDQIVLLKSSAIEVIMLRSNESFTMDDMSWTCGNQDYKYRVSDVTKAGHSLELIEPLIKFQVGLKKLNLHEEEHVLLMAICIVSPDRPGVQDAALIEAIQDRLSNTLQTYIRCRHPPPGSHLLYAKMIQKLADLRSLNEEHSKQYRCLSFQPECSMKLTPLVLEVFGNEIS
#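 Compounds are added to VDR with labelled SRC2-3 coactivator peptide and held 2 h at room temperature. Inhibition of the VDR–peptide interaction is then read as a change in fluorescence polarization.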
# G9a block = qHTS Assay for Inhibitors of Histone Lysine Methyltransferase G9a. Histone-lysine N-methyltransferase EHMT2 (Homo sapiens), Q96KQ7. G9a H3K9 monomethylation, AlphaScreen, 2 h. Potency, µM (highest dose often 102 µM), for the others: at the highest dose activity, negative = inhibition, hits mostly inhibitors. 8.8% of 350,000 active; note: potency is the fitted concentration of half-maximal effect; nearly all actives have a fitted effect of over 75% in size
# Target sequence (Q96KQ7 913-1193 limits assumed): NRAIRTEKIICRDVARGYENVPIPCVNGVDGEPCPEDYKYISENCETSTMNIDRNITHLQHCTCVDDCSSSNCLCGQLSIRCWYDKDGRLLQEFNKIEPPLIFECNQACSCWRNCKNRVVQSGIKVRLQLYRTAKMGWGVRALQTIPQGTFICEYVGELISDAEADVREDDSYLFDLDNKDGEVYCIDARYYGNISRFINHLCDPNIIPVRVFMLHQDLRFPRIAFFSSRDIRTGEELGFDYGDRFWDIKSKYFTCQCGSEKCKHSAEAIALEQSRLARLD
#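 Methyltransferase reactions run at room temperature for 2 h (20 nM enzyme, 500 nM biotin-H3K9 peptide, 20 uM SAM) after a 15 min compound preincubation; product detected by AlphaScreen beads and anti-H3K9me1 antibody.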
# CCT modulator = High-Throughput Screening for Modulators of Cytosolic Chaperonin Activity | purified chaperonin ATPase assay, HTRF ADP detection, 30 min | activity change, % (no concentration beside the values), hits read low | 0.3% of 360,000 active | AID 651819, 2012; in the data active = activity change below about -30%
#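 TRiC at 40 or 20 nM final (batch-dependent) in 30 mM Tris pH 7.4, 100 mM KCl, 5 mM MgCl2, 1 mM DTT, with compound at single 76 uM and 10 uM ATP, 30 min at 37 deg C. ADP detected by HTRF Transcreener, 665/615 ratio.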
# * hit, by the source's call; ? = inconclusive; · = no result given; [ ] = remark or other dose. Unless noted, calls come from the whole dose curve; as a rule, active = well fitted curve in the direction sought with a large enough effect; inconclusive = small, poorly fitted or top-dose-only effect, or another doubt; inactive = no such curve, though single readings can be large; an effect the other way counts as inactive or inconclusive. Unless noted, % is set by controls: 0 for no effect and ±100 for the full control effect.
SMILES,PLK1 PBD inh,Sfp PPTase inh,Mm-Cpn inhibitor,VDR inh,G9a block,CCT modulator
C[C@@]12CCC(=O)C[C@@H]1CC(=O)[C@H]1[C@H]3CCC[C@]3(C)C(=O)C[C@@H]12 (tested in a mixture with another compound),·,9.4%,·,0.3%,12.6%[21.5 µM],·
Cc1cc(C)c2c(c1)C1C=CCC1C(c1ccc(S(=O)(=O)N3CCOCC3)cc1)N2 (configuration not stated),2.6%,39.8µM*,-4.1%,11.3%,8.91µM*,2.8
CCOC(=O)C1CCC(CN(Cc2ccc(OC)cc2)S(=O)(=O)c2ccc(F)c(C(=O)Nc3c(C)cccc3C)c2)CC1 (configuration not stated),·,·,·,14.6%,0.2%[59 µM],·
COc1ccc(O)c(C(=O)CC(=O)c2ccc(F)cc2)c1,-8.7%,2.3%,-2.2%,-4.0%,79.4µM*,-0.9
CCC1CCCCN1CCn1c(=S)[nH]c2cc(OC)c(OC)cc2c1=O (configuration not stated),-2.8%,-2.0%,-0.9%,0.0%,50.1µM*,-1.7
Cc1[nH]c2ccccc2c1C(=O)CSc1nc2cc(S(=O)(=O)N3CCCCC3)ccc2o1,-15.4%,10.4%,-0.8%,-7.9%,-25.6%,-0.3
COc1cc2c(cc1OC)-c1c(oc3cc(O)cc(O)c3c1=O)CO2,·,-26.8%,·,?,-37.6%[2.33 µM],·
Cc1cccc(NC(=S)N(C)C2CCCCC2)c1,-2.4%,6.5%,-0.3%,-5.8%,7.5%,-0.3
CCNC(=O)c1c(NC(=O)Cc2coc3cc(C)ccc23)sc2c1CCCC2,·,·,·,6.1%,-7.4%[59 µM],·
Cc1ccc(S(=O)(=O)c2cc(O)ccc2O)cc1C,1.6%,-16.6%,-5.0%,0.6%,50.1µM*,-0.7
COc1cc2c(cc1OC)C(C)N(CC(=O)Nc1ccc(S(=O)(=O)N3CCCC3)cc1)CC2 (configuration not stated),-1.5%,2.0%,0.3%,4.5%,39.8µM*,0.2
Cc1ccc(C(=O)CSc2nc3cc(S(=O)(=O)N4CCOCC4)ccc3o2)cc1,23.8µM*,-15.0%,-15.2%,-3.7%,31.6µM*,-0.8
O=C1CN(C(=O)c2ccc(S(=O)(=O)N3CCCC3)cc2)C(c2ccc(F)cc2)c2cc(Br)ccc2N1 (configuration not stated),·,·,·,-6.1%,-2.0%[59 µM],·
CC1=C(C#N)C(/C=N/OCc2ccc(F)cc2Cl)CC(=O)N1 (configuration not stated),29.9µM*,12.0%,-0.7%,?,-18.0%,-0.1
CC(=O)c1c(C)[nH]c(C(=O)CSc2nnc(-c3ccc(Cl)cc3)n2CC2CCCO2)c1C (configuration not stated),-11.5%,10.4%,-12.5%,3.7%,50.1µM*,-1.7
COc1ccccc1NC(C)C(=O)N/N=C/c1cccs1 (configuration not stated),-6.7%,7.7%,0.9%,7.0%,-4.9%,-1.4
CC(=O)n1c2c(c3ccccc31)OC(N)=C(C#N)C2c1cccc(Cl)c1Cl (configuration not stated),?,-2.8%,0.0%,-14.8%,44.7µM*,0.6
CCOc1ccc(NC(=S)NC(=O)c2ccco2)cc1,-8.3%,56.2µM*,-1.1%,-7.3%,?,-1.5
COc1ccc(CCNC(=O)CCCn2nc(C)c3sc4ccccc4c3c2=O)cc1OC,·,·,·,10.5%,?,·
CC(C1CC2CCC1C2)n1c(-c2ccco2)n[nH]c1=S (configuration not stated),29.9µM*,?,0.2%,79.4µM*,2.24µM*,-3.1
O=C(CC1N=C2c3ccccc3N=C(SCC(=O)Nc3cccc(Cl)c3)N2C1=O)NCc1cccs1 (configuration not stated),·,·,·,5.9%,30.1%[59 µM],·
Cc1ccc(OCCn2c(C3CC(=O)N(Cc4ccc(F)cc4)C3)nc3ccccc32)c(C)c1 (configuration not stated),·,·,·,24.8%,-40.7%[59 µM],·
Cc1ccc(-c2ccc(C(=O)NCc3ccc(Cl)cc3)o2)c2ccccc12,?,?,-15.1%,?,14.1µM*,-1.9
COc1cc2c[n+](C)c3c4ccccc4ccc3c2cc1OC,-7.9%,·,·,-9.4%,·,-2.5
CCCC(C(=O)NC1CCCC1)N(C(=O)Cn1nnc(-c2ccc(C)o2)n1)c1ccccc1F (configuration not stated),-8.4%,20.0%,1.7%,13.4%,-11.7%,-1.4
SMILES,PLK1 PBD inh,Sfp PPTase inh,Mm-Cpn inhibitor,VDR inh,G9a block,CCT modulator
O=c1c(-c2ccccc2)nc2cnc(N3CCOCC3)nc2n1-c1ccccc1,·,-4.9%,·,-15.9%,1.6%[12.7 µM],·
COc1ccc(OC)c(-c2noc(N3CCN(c4ccc(C(C)=O)cc4)CC3)n2)c1,·,·,·,5.1%,3.4%[59 µM],·
FC(F)(F)c1cccc(N2CCCCC2)c1,-0.8%,·,·,·,·,0.0
CCN(C(=O)C1CCN(S(=O)(=O)c2ccc3c(c2)CCCN3C(=O)C2CCC2)CC1)c1cccc(C)c1,·,·,·,-6.8%,-8.1%[59 µM],·
COc1ccc(-n2c(=O)c3ccccc3n(CC(=O)NCCc3ccc(OC)c(OC)c3)c2=O)cc1,·,·,·,-23.4%,3.8%[59 µM],·
Cc1ccc(C(c2nnnn2C2CCCCC2)N(C)C2CCCCC2)cc1 (configuration not stated),-1.6%,-0.3%,1.6%,3.5%,1.78µM*,-0.1
COc1ccc(Cl)cc1-n1c(N)c(C(N)=O)sc1=S,11.9µM*,15.8µM*,-0.6%,79.4µM*,8.91µM*,2.4
CCCCN1C(=O)N(C)C2NC(=O)NC21 (configuration not stated),-6.8%,21.4%,-1.2%,-19.9%,0.4%[12.7 µM],0.5
CCOc1ccccc1NC(=O)CN1C(=O)CC(c2ccc(OC)c(OC)c2)Sc2ccccc21 (configuration not stated),·,·,·,3.0%,?,·
CC(COc1cccc2ccccc12)CN1CCN(C)CC1 (configuration not stated),-15.8%,7.1%,-2.4%,13.2%,44.7µM*,0.4
O=C(CN1C(=O)CCc2cc(S(=O)(=O)N3CCOCC3)ccc21)Nc1cccc(Cl)c1,·,·,·,4.5%,-0.5%[59 µM],·
COc1cc(-c2nnc(SCC(=O)NC3CCCC3)n2C)cc(OC)c1O,5.0%,15.3%,-4.6%,2.5%,79.4µM*,0.1
CCOC(=O)c1c(CSC(=N)N)n(C)c2cc(Br)c(OC(C)=O)cc12,-7.1%,0.1%,1.7%,3.1%,?,-3.1
O=C1NC(=Nc2ccccc2)/C(=C/c2ccco2)S1,-9.3%,22.4µM*,-1.7%,-10.8%,11.2µM*,-1.9
CCOC(=O)C1CCCN(Cc2c(F)cccc2Cl)C1 (configuration not stated),-7.3%,-14.9%,0.5%,-17.7%,?,-0.8
Cc1cc(OCC(=O)N2CCc3ccccc3C2)c(C)cc1Br,18.9µM*,-14.4%,2.7%,-18.6%,103.8%[59 µM],0.2
COC(=O)N/N=C/c1ccc(-c2ccc(C)c(Cl)c2)o1,-4.9%,5.7%,1.3%,-8.3%,-10.8%[59 µM],-1.2
O=C(O)c1cc(Cl)c2c(c1)[C@@H]1C=CC[C@@H]1[C@H](c1ccc(S(=O)(=O)N3CCOCC3)cc1)N2,26.7µM*,?,-8.2%,?,22.4µM*,-3.3
O=C(O)c1cccc(NC(=S)N/N=C/c2cccc(O)c2)c1,-13.9%,-5.3%,-5.0%,-1.3%,-23.2%,-2.7
CC(=O)c1ccc(N2CCN(C(=O)CCCCn3c(=O)[nH]c4ccsc4c3=O)CC2)cc1,·,·,·,4.4%,6.2%[59 µM],·

# High-throughput results as filed in PubChem.
